# Screening results as filed in PubChem.
# TLR9-MyD88 block = inhibitors of human TLR9-MyD88 binding; Q9NR96+Q99836; CHO BLA complementation TLR9-MyD88, CCF4 FRET ratio; inhibition, % at 4.98 µM; hit rate 0.21% among 340,000;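 active = inhibition above the mean over all tested compounds plus 3 SD, cut at about 21% in these data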;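 note: 0% = DMSO only wells and 100% = clavulanate BLA inhibitor control wells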
# Neddylation inh = inhibitors of human cullin neddylation | P61081+Q13564 | TR-FRET cullin neddylation, biochemical | inhibition, % at 25 µM | hit rate 0.58% among 360,000 | AID 651699; in the data active = inhibition above about 36%
# GC-A act = GC-A (human) enzyme activation; P16066; HEK293 GC-A cells, cGMP TR-FRET, EC30 ANP; 0% at EC30 ANP, 100% saturating ANP; activation, % at 10 µM; hit rate 0.14% among 370,000; AID 1671463; in the data active = activation above about 40%
# GC-B act = GC-B (human) receptor activation. HEK293-GC-B cells, CNP EC30, cGMP TR-FRET; 0% at EC30 CNP, 100% saturating CNP. activation, % at 10 µM. hit rate 0.11% among 370,000;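 active = activation at 10 µM reaching about 35% in either raw or pattern-adjusted values, limit read from the data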
# NOD2 RIPK2 PPI = NOD2-RIPK2 protein interaction inhibition | O43353 | hit rate 0.38% among 360,000 | CHO BLA complementation NOD2-RIPK2, CCF4 ratio | inhibition, % at 4.98 µM; in the data active = inhibition above about 21%;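 note: 0% = vehicle only and 100% = reference blocker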
# TLR4-MyD88 BLA = TLR4-MyD88 interaction inhibition in cells | O00206+Q99836 | HeLa CL3-4 TLR4/MyD88 BLA complementation, FRET ratio | inhibition, % at 8.4 µM | hit rate 0.18% among 200,000 | AID 861; in the data active = inhibition above about 25%;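 note: 0% = vehicle and 100% = reference inhibitor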
# * hit, by the source's call; i = inactive; nt = not tested or not shown. Only some compounds are listed: those with a hit (about 1.2% of all), similar ones and a draw of the others.
SMILES,TLR9-MyD88 block,Neddylation inh,GC-A act,GC-B act,NOD2 RIPK2 PPI,TLR4-MyD88 BLA
Cc1ccc(Cc2c(-c3ccc(C)cc3)nc3ccc(Cl)cn23)cc1,1,-23,30,37*,2,nt
O=C(CNS(=O)(=O)c1ccc(F)cc1)N1CCN(c2ccccn2)CC1,nt,nt,-9,1,nt,nt
CC(=O)c1ccc(-c2ccc(C(=O)Nc3nc(-c4ccccn4)cs3)o2)cc1,-4,36*,-4,2,-9,nt
CC(=O)c1cc(-c2cccc(C#N)c2)c(=O)n2c1CCC2,nt,nt,-2,-8,nt,nt
CCOc1ccc(CNC(=O)CCS(=O)(=O)Cc2ccccc2C)cc1OC,-8,-3,0,0,3,0
CC(=O)c1sc(NC(=O)c2cccc(N3C(=O)CCC3=O)c2)nc1-c1ccccc1,-4,-417,32,-6,-3,nt
COC(=O)CSc1nnc(-c2ccccc2OC)o1,8,9,13,-3,-1,-15
Cc1ccc2nc(-c3ccc(Cl)cc3)c(Cc3cccc(F)c3)n2c1,nt,nt,27,36*,nt,nt
O=C(COC(=O)c1ccc2ncsc2c1)NCc1ccccc1Cl,9,5,2,2,1,nt
COc1ccc(-c2cc(C(=O)N3CCN(c4ccccn4)CC3)c3ccccc3n2)cc1,-3,34,1,-4,-6,-5
C/C=C(\C)C(=O)OC1[C@H](OC(C)=O)C2(CO)C(CC1(C)C)C1=CCC3C4(C)CCC(O[C@@H]5O[C@H](C(=O)O)[C@@H](O[C@@H]6O[C@H](CO)[C@@H](O)[C@H](O)[C@H]6O)[C@H](O)[C@H]5O[C@H]5O[C@H](CO)[C@@H](O)[C@H](O)[C@H]5O)[C@](C)(CO)C4CCC3(C)[C@]1(C)C[C@H]2O (some centres not stated),58*,3,nt,nt,30*,nt
COCCN(C(=O)COC(=O)/C=C/c1cccc(OC)c1)c1c(N)n(CC(C)C)c(=O)[nH]c1=O,6,45*,4,0,-11,nt
NC(=O)C1(Nc2ccc(-c3ccc(Cl)cc3)cc2)CCCC1,-7,9,58*,-9,-26,nt
COC(=O)COc1ccc2c(-c3ccc(OC)cc3)cc(=O)oc2c1,-6,1,61*,22,-6,-2
c1ccc(CSC2=NNC(c3ccccn3)S2)cc1 (configuration not stated),-3,38*,3,1,1,nt
O=C(CSc1nnc(-c2ccccc2F)o1)OCc1ccccc1,11,-2,61*,-5,-8,5
CC1CN(C(=O)Cn2cc(S(=O)(=O)CC(=O)N3CCOCC3)c3ccccc32)CC(C)O1 (configuration not stated),-11,-5,0,1,-1,nt
COc1ccc(C(C[N+](=O)[O-])C2(c3ccc(OC)c(OC)c3)C(=O)c3ccccc3C2=O)cc1 (configuration not stated),19,-78,nt,nt,82*,15
COc1cc(NC(=O)N2c3ccccc3Sc3ccccc32)c(C(=O)O)cc1OC,-3,42*,0,-2,-4,nt
Cc1cc(/C=C2\NC(=S)N(C)C2=O)ccc1N1CCCC1,16,-111,1,-5,18,23
COC(=O)C1=C(C)NC2=C(C(=O)C(C(=O)OC)C(c3ccc(OC)cc3)C2)C1c1ccccn1 (configuration not stated),-6,49*,-5,-6,7,5
COc1ccc(/C=C2/C(=O)ON=C2C)cc1Br,7,6,32,15,-5,nt
Cc1ccc(Cc2c(-c3ccco3)nc3c(C)cc(Br)cn23)cc1,nt,i,49*,50*,7,nt
C=C1C(=O)[C@]23C[C@H]1CC[C@H]2[C@]1(C)CCC[C@@](C)(C(=O)OC)[C@H]1C[C@@H]3O,nt,nt,19,38*,nt,nt
O=C(NCCc1ccccc1F)c1cc(COc2ccc(F)cc2F)on1,2,10,2,4,-3,nt
SMILES,TLR9-MyD88 block,Neddylation inh,GC-A act,GC-B act,NOD2 RIPK2 PPI,TLR4-MyD88 BLA
O=C(c1ccco1)N1CCN(C(=S)Nc2ccccc2C(F)(F)F)CC1,1,-2,2,2,-11,nt
COc1ccc2nc(CC(C)(C)CC(=O)O)c[n+]([O-])c2c1,-3,51*,6,-1,-10,3
O=C(NCc1ccco1)Nc1ccc2nsnc2c1,3,50*,-12,-1,-10,13
Cc1ccc(OC(=O)c2sc(Cl)nc2C)cc1C,0,-14,71*,6,-1,-1
Nc1ncnc2c1ncn2[C@@H]1O[C@H](CNCc2ccccc2)[C@@H](O)[C@H]1O,-9,7,nt,nt,1,nt
COCCNC(=S)N(C)[C@H]1C[C@H]2c3[nH]c4c(-c5ccc6c(c5)OCO6)cccc4c3CCN2C(=O)[C@H]1[C@H](C)O,nt,nt,-4,-7,nt,nt
COc1ccc(C(C(=O)NC(C)(C)C)n2c(-c3ccc(-c4ccccc4)cc3)nc3ccccc32)cc1 (configuration not stated),nt,-22,0,5,-9,nt
CC1CC(C)CN(CC(O)COCc2ccccc2)C1 (configuration not stated),-3,1,3,-3,4,nt
COc1ccc(CNC(=O)[C@@H](Cc2ccccc2)NC(=O)[C@H]2O[C@@H](n3ccc(=O)[nH]c3=O)[C@H](O)[C@@H]2O)cc1,nt,nt,2,2,nt,nt
O=S(=O)(O)c1cc(O)c2ccc(Nc3ccccc3)cc2c1,-8,54*,-8,0,-3,nt
O=C(CS(=O)c1ccc(C(F)(F)F)cc1[N+](=O)[O-])Oc1ccccc1 (configuration not stated),-9,-25,3,-1,9,13
COc1ccc(-c2nc3nc(C)c(Cc4ccccc4)c(=O)n3[nH]2)cc1,-13,46*,2,-4,-7,1
COC(=O)[C@]12C=CCN1[C@@H](c1ccc(Cl)cc1)c1c(c3ccccc3n1S(=O)(=O)c1ccc(C)cc1)C2,nt,nt,-6,-4,nt,nt
COC(=O)[C@H](C)NC(=O)[C@@H]1CCCN1C(=O)CNP(=O)(OCc1ccccc1)OCc1ccccc1,nt,nt,0,-9,nt,nt
CCOC(=O)c1cc(NC(=O)c2cccs2)ccc1N1CCOCC1,-6,1,4,4,5,-4
CC1=[N+](C)c2ccc3ccccc3c2C1(C)C,3,44*,-1,2,-13,12
COC(=O)c1ccc2nc(-c3ccco3)c(Cc3cccc(F)c3)n2c1,nt,23,29,42*,7,nt
O=C1CCCN1CCCNc1nc2c(S(=O)(=O)c3ccccc3)nnn2c2ccc(Cl)cc12,-1,nt,36,48*,0,nt
COc1ccc([C@H]2CC(=O)C=C(c3ccnc4ccc(Cl)cc34)C2)cc1,1,-41,-4,-9,-7,nt
CCN(CC)c1ccc(/C=N/NC(=O)c2cccc(N3CCCC3=O)c2)cc1,3,57*,2,-5,3,-3
C=CCOC(=O)C(CO)NC(=O)CCCC(=O)O (configuration not stated),nt,nt,0,0,nt,nt
CCN(CC)S(=O)(=O)c1cccc(C(=O)N/N=C(\C)c2cccs2)c1,1,-6,-2,3,6,5
COc1cc(OC)cc(C(=O)NC(=S)NNC(=O)[C@H]2C[C@@H]2c2ccccc2)c1,-6,58*,1,-2,-3,nt
